This is an account of results in the supplement of paper PMC6411743.

Compound in this assay: Nc1ncnc2c1ncn2[C@@H]1O[C@H](COP(=O)(O)OP(=O)(O)OP(=O)(O)O)[C@@H](O)[C@H]1O [adenosine triphosphate]
The assay is described as follows: NP40-soluble protein abundance relative to vehicle (solubility fold change) (ratio); higher = more soluble protein in presence of ATP. In short, it runs like this: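 Across three independent experiments, values are fold changes against the detergent-processed vehicle for each replicate, based on vsn-normalised intensities. The samples were Jurkat crude lysate treated with eight concentrations (0.1 to 10 mM) for 10 min at room temperature and then 3 min at 37 °C. Lysate was solubilised with 0.8% NP40 and benzonase, ultracentrifuged, and the supernatant analysed by TMT-labelled LC-MS/MS.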

± gives the standard deviation of the averaged measurements. The full data set covers some 6,500 targets. This sample favours those with the largest changes.

Sequence of UniProt O00764 (O00764 whole entry): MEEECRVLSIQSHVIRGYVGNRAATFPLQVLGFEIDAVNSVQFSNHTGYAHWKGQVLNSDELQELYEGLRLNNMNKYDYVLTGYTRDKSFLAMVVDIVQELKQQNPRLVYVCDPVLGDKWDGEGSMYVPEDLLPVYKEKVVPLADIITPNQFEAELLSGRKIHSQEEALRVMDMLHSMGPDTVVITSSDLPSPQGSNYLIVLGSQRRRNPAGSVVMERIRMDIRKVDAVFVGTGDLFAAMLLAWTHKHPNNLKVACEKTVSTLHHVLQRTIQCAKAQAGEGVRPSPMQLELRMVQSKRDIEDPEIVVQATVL
Sequence of UniProt Q9H2U1 (Q9H2U1 whole entry, one chain of several): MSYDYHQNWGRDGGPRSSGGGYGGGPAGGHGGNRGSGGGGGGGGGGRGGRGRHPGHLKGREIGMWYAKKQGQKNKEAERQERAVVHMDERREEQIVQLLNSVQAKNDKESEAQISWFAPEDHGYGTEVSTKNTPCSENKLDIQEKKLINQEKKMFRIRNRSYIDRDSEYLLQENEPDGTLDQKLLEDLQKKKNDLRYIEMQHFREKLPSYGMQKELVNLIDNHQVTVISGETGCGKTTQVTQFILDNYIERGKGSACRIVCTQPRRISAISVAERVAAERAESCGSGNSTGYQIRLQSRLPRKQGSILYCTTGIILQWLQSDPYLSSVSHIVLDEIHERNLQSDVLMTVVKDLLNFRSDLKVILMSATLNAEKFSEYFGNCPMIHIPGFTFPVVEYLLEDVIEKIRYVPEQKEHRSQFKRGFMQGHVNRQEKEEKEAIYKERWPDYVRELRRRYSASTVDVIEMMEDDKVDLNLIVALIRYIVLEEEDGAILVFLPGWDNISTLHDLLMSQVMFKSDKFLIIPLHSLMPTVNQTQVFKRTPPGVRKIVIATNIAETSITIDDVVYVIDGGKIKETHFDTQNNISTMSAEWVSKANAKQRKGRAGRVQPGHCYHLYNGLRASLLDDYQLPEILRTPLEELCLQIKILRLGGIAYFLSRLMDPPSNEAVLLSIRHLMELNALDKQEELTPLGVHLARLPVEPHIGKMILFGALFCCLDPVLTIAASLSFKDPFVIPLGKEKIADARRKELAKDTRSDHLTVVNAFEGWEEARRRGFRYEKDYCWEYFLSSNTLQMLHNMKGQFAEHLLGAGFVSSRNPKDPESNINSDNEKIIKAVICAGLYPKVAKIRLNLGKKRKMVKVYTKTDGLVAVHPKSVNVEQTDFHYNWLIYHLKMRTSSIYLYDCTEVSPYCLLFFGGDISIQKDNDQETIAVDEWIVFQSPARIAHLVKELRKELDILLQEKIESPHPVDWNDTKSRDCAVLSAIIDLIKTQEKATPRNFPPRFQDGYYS
Sequence of UniProt P08575 (P08575 whole entry, one chain of several): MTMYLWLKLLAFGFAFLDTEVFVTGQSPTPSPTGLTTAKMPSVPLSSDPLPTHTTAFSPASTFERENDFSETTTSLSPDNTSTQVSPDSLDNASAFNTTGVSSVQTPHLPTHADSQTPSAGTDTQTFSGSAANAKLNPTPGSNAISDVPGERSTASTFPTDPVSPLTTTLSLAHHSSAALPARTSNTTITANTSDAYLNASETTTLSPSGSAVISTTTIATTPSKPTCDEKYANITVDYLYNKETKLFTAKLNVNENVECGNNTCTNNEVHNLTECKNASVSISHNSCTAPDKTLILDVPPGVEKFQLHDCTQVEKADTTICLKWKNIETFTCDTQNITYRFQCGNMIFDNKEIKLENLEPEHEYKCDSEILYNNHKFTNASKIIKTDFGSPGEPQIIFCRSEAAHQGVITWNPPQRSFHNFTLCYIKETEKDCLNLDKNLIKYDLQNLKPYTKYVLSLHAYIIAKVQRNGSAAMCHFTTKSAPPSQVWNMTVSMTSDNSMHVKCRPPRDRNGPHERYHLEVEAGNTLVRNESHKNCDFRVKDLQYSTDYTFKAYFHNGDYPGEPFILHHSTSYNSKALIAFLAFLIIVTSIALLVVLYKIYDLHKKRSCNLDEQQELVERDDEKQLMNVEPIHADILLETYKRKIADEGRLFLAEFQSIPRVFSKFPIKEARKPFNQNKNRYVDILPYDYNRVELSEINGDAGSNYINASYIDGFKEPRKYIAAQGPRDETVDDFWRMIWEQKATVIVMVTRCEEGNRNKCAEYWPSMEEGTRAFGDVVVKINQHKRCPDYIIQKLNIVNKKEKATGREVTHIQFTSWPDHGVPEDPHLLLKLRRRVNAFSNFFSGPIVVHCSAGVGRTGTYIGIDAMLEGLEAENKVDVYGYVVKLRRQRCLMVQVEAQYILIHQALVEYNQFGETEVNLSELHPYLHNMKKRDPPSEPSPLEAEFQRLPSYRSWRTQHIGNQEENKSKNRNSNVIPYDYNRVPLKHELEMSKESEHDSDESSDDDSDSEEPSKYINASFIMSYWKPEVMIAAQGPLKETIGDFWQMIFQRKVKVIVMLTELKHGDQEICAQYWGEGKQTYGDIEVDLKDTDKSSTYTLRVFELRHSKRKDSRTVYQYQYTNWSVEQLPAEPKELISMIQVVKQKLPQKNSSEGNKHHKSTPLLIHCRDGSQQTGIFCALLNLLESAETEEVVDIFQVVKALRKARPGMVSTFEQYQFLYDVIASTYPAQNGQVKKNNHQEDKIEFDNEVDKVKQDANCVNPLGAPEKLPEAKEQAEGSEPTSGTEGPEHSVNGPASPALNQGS
Sequence of UniProt Q9BUN8 (Q9BUN8 whole entry, one chain of several): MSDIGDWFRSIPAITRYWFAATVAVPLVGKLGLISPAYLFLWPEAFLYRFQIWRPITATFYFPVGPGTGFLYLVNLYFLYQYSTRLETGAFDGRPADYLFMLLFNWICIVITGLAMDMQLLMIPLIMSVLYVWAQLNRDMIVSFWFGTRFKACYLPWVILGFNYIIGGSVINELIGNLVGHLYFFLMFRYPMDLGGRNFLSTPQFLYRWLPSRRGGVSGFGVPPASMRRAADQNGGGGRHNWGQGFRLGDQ
Sequence of UniProt Q12851 (Q12851 whole entry, one chain of several): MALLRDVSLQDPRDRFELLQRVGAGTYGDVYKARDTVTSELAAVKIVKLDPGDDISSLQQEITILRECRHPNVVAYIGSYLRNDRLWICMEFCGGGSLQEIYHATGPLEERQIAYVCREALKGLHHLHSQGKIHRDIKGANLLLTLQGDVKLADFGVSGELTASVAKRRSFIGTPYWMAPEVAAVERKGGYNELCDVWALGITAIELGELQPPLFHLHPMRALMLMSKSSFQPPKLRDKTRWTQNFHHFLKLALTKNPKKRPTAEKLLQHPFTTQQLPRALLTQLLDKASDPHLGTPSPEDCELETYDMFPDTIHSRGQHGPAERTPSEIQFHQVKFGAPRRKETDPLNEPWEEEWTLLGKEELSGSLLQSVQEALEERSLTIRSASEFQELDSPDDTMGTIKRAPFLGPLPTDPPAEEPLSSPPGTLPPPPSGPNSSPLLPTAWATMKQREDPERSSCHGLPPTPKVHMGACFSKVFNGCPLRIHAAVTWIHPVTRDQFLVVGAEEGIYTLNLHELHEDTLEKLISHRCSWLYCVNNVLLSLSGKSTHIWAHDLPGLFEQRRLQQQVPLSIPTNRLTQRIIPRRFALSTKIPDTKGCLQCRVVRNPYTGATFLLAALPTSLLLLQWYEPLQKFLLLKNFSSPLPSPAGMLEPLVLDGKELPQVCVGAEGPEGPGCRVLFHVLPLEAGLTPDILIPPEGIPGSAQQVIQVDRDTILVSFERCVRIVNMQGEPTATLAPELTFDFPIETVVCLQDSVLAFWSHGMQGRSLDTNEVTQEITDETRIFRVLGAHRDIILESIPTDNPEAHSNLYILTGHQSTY
Sequence of UniProt O43257 (O43257 whole entry): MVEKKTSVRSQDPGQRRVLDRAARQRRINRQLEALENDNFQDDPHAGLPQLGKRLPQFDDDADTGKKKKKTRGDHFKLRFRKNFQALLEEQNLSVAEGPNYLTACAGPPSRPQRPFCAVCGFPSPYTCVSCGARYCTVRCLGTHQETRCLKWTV
Sequence of UniProt P29692 (P29692 whole entry, one chain of several): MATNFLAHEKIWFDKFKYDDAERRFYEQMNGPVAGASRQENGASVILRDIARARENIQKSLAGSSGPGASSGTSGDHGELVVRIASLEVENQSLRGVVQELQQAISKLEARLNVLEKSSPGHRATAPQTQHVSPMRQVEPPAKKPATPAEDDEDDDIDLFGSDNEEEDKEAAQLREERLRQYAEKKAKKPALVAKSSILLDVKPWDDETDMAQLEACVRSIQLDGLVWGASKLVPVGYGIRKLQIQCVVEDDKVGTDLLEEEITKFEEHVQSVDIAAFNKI
Sequence of UniProt P25686 (P25686 whole entry, one chain of several): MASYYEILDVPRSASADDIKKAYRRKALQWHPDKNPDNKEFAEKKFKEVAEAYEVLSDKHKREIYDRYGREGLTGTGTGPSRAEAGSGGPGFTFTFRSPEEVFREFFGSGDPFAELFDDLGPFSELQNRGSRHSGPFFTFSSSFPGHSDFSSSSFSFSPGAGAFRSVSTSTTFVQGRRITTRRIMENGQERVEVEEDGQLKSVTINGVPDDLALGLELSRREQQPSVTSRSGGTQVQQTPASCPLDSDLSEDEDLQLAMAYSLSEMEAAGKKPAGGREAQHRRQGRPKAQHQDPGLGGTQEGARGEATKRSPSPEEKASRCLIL
Sequence of UniProt O75131 (O75131 whole entry): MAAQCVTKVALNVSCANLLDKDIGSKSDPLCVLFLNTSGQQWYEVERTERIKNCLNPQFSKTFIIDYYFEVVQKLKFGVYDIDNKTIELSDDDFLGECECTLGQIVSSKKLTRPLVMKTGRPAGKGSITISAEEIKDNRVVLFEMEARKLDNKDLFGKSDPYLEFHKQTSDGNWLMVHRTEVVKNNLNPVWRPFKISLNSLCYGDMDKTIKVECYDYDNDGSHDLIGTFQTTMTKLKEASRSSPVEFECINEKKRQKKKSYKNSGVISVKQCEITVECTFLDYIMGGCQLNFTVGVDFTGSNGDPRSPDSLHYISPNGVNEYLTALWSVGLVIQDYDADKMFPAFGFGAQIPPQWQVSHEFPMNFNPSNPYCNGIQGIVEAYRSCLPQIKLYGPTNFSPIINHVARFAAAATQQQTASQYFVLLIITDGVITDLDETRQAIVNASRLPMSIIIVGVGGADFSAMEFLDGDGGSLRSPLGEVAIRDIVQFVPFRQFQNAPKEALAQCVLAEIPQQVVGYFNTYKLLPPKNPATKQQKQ

As for UniProt O14662-2|O14662-4|O14662-5, the NP40-soluble protein abundance reads like this: (concentration: 1mM) 0.98 ± 0.066; (concentration: 2mM) 0.94 ± 0.042; (concentration: 4mM) 0.993 ± 0.044; (concentration: 6mM) 0.974 ± 0.037; (concentration: 8mM) 0.983 ± 0.034; (concentration: 10mM) 0.921 ± 0.068.
As for H7C0H2|Q96EV2|H0Y3K4 (UniProt Q96EV2), the NP40-soluble protein abundance by setting is: (concentration: 1mM) 0.963 ± 0.093; (concentration: 2mM) 0.942 ± 0.056; (concentration: 4mM) 0.956 ± 0.086; (concentration: 6mM) 0.982 ± 0.075; (concentration: 8mM) 0.958 ± 0.067; (concentration: 10mM) 0.951 ± 0.059.
In the case of A0A0X1KG71 (UniProt Q8WX92), the NP40-soluble protein abundance by setting is: (concentration: 1mM) 0.9808 ± 0.0083; (concentration: 2mM) 0.989 ± 0.012; (concentration: 4mM) 0.9482 ± 0.0081; (concentration: 6mM) 0.959 ± 0.033; (concentration: 8mM) 0.959 ± 0.022; (concentration: 10mM) 0.956 ± 0.023.
Regarding “A0A0A0MT22|M9MML4|P08575|P08575-2|X6R433 (UniProt P08575)”, the NP40-soluble protein abundance is, setting by setting: (concentration: 1mM) 0.946 ± 0.026; (concentration: 2mM) 0.9679 ± 0.0084; (concentration: 4mM) 0.9321 ± 0.0056; (concentration: 6mM) 0.967 ± 0.014; (concentration: 8mM) 0.918 ± 0.018; (concentration: 10mM) 0.943 ± 0.036.
Turning to MAN2B1 (UniProt O00754), the NP40-soluble protein abundance is, setting by setting: (concentration: 1mM) 0.94 ± 0.027; (concentration: 2mM) 0.948 ± 0.017; (concentration: 4mM) 0.957 ± 0.023; (concentration: 6mM) 0.887 ± 0.057; (concentration: 8mM) 0.917 ± 0.038; (concentration: 10mM) 0.93 ± 0.018.
As to “C9JRD2|C9JXB9|P25686|P25686-2 (UniProt P25686)”, the NP40-soluble protein abundance (concentration: 1mM) came out at 0.969 ± 0.038; the NP40-soluble protein abundance (concentration: 2mM) was determined as 0.956 ± 0.019; the NP40-soluble protein abundance (concentration: 4mM) came out at 0.956 ± 0.022; the NP40-soluble protein abundance (concentration: 6mM) worked out at 0.971 ± 0.06; the NP40-soluble protein abundance (concentration: 8mM) is 0.973 ± 0.016; the NP40-soluble protein abundance (concentration: 10mM) was found to be 0.977 ± 0.025.
Take UniProt O75081|O75081-2|O75081-4: the NP40-soluble protein abundance was 0.943 ± 0.039 (concentration: 1mM); 0.9218 ± 0.0052 (concentration: 2mM); 0.907 ± 0.052 (concentration: 4mM); 0.888 ± 0.14 (concentration: 6mM); 0.888 ± 0.082 (concentration: 8mM); 0.97 ± 0.089 (concentration: 10mM).
Turning to “A0A0A6YYA7|Q12851|Q12851-2 (UniProt Q12851)”, the NP40-soluble protein abundance runs as follows: (concentration: 1mM) 1.02 ± 0.026; (concentration: 2mM) 1 ± 0.044; (concentration: 4mM) 1.03 ± 0.063; (concentration: 6mM) 0.994 ± 0.079; (concentration: 8mM) 0.994 ± 0.026; (concentration: 10mM) 0.998 ± 0.027.
In the case of “E9PRY8|P29692|P29692-2|P29692-3|P29692-4 (UniProt P29692)”, the NP40-soluble protein abundance is, setting by setting: (concentration: 1mM) 0.959 ± 0.054; (concentration: 2mM) 0.931 ± 0.034; (concentration: 4mM) 0.894 ± 0.03; (concentration: 6mM) 0.912 ± 0.091; (concentration: 8mM) 0.88 ± 0.042; (concentration: 10mM) 0.865 ± 0.015.
Take H7C5F5|Q9H2U1|Q9H2U1-2 (UniProt Q9H2U1): the NP40-soluble protein abundance reads like this: (concentration: 1mM) 0.963 ± 0.068; (concentration: 2mM) 0.979 ± 0.08; (concentration: 4mM) 0.987 ± 0.073; (concentration: 6mM) 1.01 ± 0.1; (concentration: 8mM) 1.03 ± 0.088; (concentration: 10mM) 1.02 ± 0.1.
For the target CPNE3 (UniProt O75131), the NP40-soluble protein abundance reads like this: (concentration: 1mM) 0.969 ± 0.067; (concentration: 2mM) 0.983 ± 0.052; (concentration: 4mM) 0.954 ± 0.054; (concentration: 6mM) 0.903 ± 0.1; (concentration: 8mM) 0.951 ± 0.024; (concentration: 10mM) 0.96 ± 0.024.
As to “B4E1G1|E5RGY0|Q9BUN8|Q9BUN8-2 (UniProt Q9BUN8)”, the NP40-soluble protein abundance (concentration: 1mM) amounted to 0.948 ± 0.084; the NP40-soluble protein abundance (concentration: 2mM) turned out to be 0.979 ± 0.12; the NP40-soluble protein abundance (concentration: 4mM) was found to be 0.989 ± 0.083; the NP40-soluble protein abundance (concentration: 6mM) was found to be 0.975 ± 0.1; the NP40-soluble protein abundance (concentration: 8mM) was found to be 0.955 ± 0.021; the NP40-soluble protein abundance (concentration: 10mM) is 1 ± 0.056.
In the case of G5E9V5|G5E9W7|P82650 (UniProt P82650), the NP40-soluble protein abundance is, setting by setting: (concentration: 1mM) 1.01 ± 0.046; (concentration: 2mM) 0.938 ± 0.079; (concentration: 4mM) 0.892 ± 0.083; (concentration: 6mM) 0.907 ± 0.18; (concentration: 8mM) 0.88 ± 0.11; (concentration: 10mM) 0.867 ± 0.1.
As for ZNHIT1 (UniProt O43257), the NP40-soluble protein abundance runs as follows: (concentration: 1mM) 1.12 ± 0.047; (concentration: 2mM) 1.16 ± 0.012; (concentration: 4mM) 1.27 ± 0.042; (concentration: 6mM) 1.3 ± 0.037; (concentration: 8mM) 1.16 ± 0.037; (concentration: 10mM) 1.19 ± 0.073.
With PDXK (UniProt O00764), the NP40-soluble protein abundance (concentration: 1mM) came to 1.02 ± 0.12; the NP40-soluble protein abundance (concentration: 2mM) worked out at 0.987 ± 0.058; the NP40-soluble protein abundance (concentration: 4mM) was 1.01 ± 0.066; the NP40-soluble protein abundance (concentration: 6mM) was found to be 0.935 ± 0.14; the NP40-soluble protein abundance (concentration: 8mM) came out at 0.989 ± 0.058; the NP40-soluble protein abundance (concentration: 10mM) is 0.981 ± 0.051.
